The values that follow come from PubChem BioAssay AID1851 (National Center for Advancing Translational Sciences (NCATS), 2009).

By AC50 is commonly meant the midpoint of the concentration-response curve, whichever way the signal moves.

The campaign covered roughly 16,000 compounds. About 5,100 (32%) were called active. About 25% were inconclusive and are not listed. The list shows a part of the results. Values without a mark were called inactive. Calls follow the shape of the dose curve; as a rule, active = well fitted curve in the direction sought with a large enough effect; inconclusive = small, poorly fitted or top-dose-only effect, or effect the other way; inactive = no such curve, though single readings can be large or run the other way.
% is scaled to controls: 0 for no effect and ±100 for the full control effect.

The target in the experiment is Cytochrome P450 3A4 (Homo sapiens) (UniProt P08684). Briefly: Cytochrome panel assay with activity outcomes. Conditions: recombinant CYP, pro-luciferin dealkylation, luminescence, p450-cyp3a4; series mostly up to 57.1 µM; activity, negative = inhibition: at the top concentration.
Sequence of Cytochrome P450 3A4 (Homo sapiens) (P08684 whole entry, looked up): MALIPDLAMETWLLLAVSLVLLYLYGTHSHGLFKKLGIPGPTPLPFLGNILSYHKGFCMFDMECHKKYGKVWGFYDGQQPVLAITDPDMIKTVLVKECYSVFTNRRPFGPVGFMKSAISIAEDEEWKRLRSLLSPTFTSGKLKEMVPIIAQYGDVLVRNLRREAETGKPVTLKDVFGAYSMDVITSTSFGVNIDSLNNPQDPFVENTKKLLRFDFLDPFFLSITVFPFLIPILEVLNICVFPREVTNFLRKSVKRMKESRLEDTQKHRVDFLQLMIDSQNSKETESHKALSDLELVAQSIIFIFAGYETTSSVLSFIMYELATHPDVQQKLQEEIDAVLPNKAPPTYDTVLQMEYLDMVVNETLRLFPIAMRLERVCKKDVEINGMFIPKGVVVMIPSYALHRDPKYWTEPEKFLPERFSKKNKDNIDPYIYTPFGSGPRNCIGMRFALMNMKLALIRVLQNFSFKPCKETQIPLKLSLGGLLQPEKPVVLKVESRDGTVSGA
Turning to `NN(CC(=O)O)CC(=O)O`, the activity, negative = inhibition is -4.66% [at 11.4 µM].

Consider `CCCCN1C(=O)CN(CCc2ccccc2)C(=O)C1c1ccc(OC)cc1` (stereo not given), for which the AC50 was 7.94 µM (active). On to `C=Cc1c(C)c2cc3[nH]c(cc4nc(cc5nc(cc1[nH]2)C(C)=C5CCC(=O)O)C(CCC(=O)O)=C4C)c(C)c3C=C`, for which the “activity, negative = inhibition” value is -10.4%. In the case of `CCOC(=O)c1cc(NC(=O)c2ccc(OC)cc2)c(=O)oc1-c1ccccc1`, the “activity, negative = inhibition” value is -32.3%. On to `CCOc1cccc(/C(O)=C2/C(=O)C(=O)N(Cc3cccnc3)C2c2ccco2)c1` (stereo not given), for which the concentration at half-maximal activity (AC50) is 12.6 µM (active).

Take `O=C(/C=C/c1ccc2c(c1)OCO2)NCCSCc1cccc(Cl)c1`: the activity, negative = inhibition was 18.2% [at 2.29 µM]. `CC(C)CNc1nc(N)[nH]c(=O)c1NC=O`: the activity, negative = inhibition was -1.52% [at 11.4 µM].

For `O=S(=O)(N/N=C\c1ccc2c(c1)OCO2)c1ccc(Cl)cc1`, the half-maximal activity concentration (AC50) was 3.98 µM (active). The same measure, in the same setting: the result for `Cc1cnc(CNc2ccnc(-c3cccnc3)n2)cn1` reads 5.01 µM (active).

Take `N=C(N)C(N=Nc1ccccc1)C(=N)N` (stereo not given): the activity, negative = inhibition is -1.93% [at 11.4 µM]. The same measure, in the same setting: the result for `Oc1ccc(Cl)cc1Cc1cc(Cl)cc(Cc2cc(Cl)ccc2O)c1O` reads -24.4% [at 11.4 µM]; that for `Cc1nonc1NC(=O)OCCN1CCOC1=O`, 1.72%. Turning to `C[C@@]1(CCOCc2ccccc2)NC(=O)NC1=O`, the activity, negative = inhibition was -5.69% [at 11.4 µM].

With `CCOc1cc(NC(=S)Nc2cccc(C)c2)c(OCC)cc1NC(=O)CC(C)C`, the concentration at half-maximal activity (AC50) was 11.2 µM (active). Take `O=C(O)CSc1cc(-c2ccccc2)nc2ccccc12`: the activity, negative = inhibition was -1.98% [at 11.4 µM]. In the case of `CO[C@@H]1COC(=O)C/C=C\[C@H](C)COC(=O)[C@H](C)NC(=O)C/C=C\[C@H]1C`, the activity, negative = inhibition was -19.1% [at 11.4 µM]. In the case of `Cc1cc(C)c(-c2cc([C@H](C)O/N=C3/[C@H]4OC4[C@@H](O)[C@H]4[C@H]3CCn3c(=O)n(-c5ccccc5)c(=O)n34)on2)c(C)c1` (stereo not given in full), the activity, negative = inhibition was -41% [at 11.4 µM]. Same read-out and setting: the result for `c1ccc([C@H](CCN2CCCC2)c2ccccn2)cc1` reads -2.32% [at 11.4 µM]. For the compound `O=c1[nH][nH]c(C(F)(F)F)c1C=Nc1ccccc1`, the “activity, negative = inhibition” value was -5.01%. `COc1ccc(-c2ccc3c(n2)CCCN3C[C@H](O)CN2CCCc3nc(-c4ccc(Br)cc4)ccc32)cc1`: the activity, negative = inhibition is -28.9% [at 11.4 µM].

As for `CC(=O)N1CCC2(CCN(Cc3nccs3)CC2)CC1`, the “activity, negative = inhibition” value was 18.4%.

As for `COc1ccc(OC)c2[nH]c(=O)c(CCNC(=O)COc3ccccc3)cc12`, the half-maximal activity concentration (AC50) is 10 µM (active).

Take `COc1cc(N2CCOCC2)ncn1`: the “activity, negative = inhibition” value was -0.512%. Take `CN(CC(=O)Nc1cccc2c1CCCC2)S(=O)(=O)c1ccc(Br)cc1`: the AC50 was 8.91 µM (active).

As for `Cc1ccc(OCC(=O)NC2=NCCS2)cc1`, the activity, negative = inhibition was -22.5% [at 11.4 µM]. Regarding `CCOc1ccc(CCNC(=O)C2CC(=O)N(C3CCCC3)C2)cc1OCC` (stereo not given), the half-maximal activity concentration (AC50) is 14.1 µM (active).

Consider `Nc1nc(Cl)cc(N2CCOCC2)n1`, for which the AC50 entry is “inactive”.

As to `CN(C)c1ccc(-c2nc3n(n2)C(c2cccnc2)C2=C(CC(C)(C)CC2=O)N3)cc1` (stereo not given), the half-maximal activity concentration (AC50) was 2.24 µM (active).

As for `COc1ccc(C(=O)COC(=O)c2ccc(NC(=O)c3ccccc3)cc2)cc1`, the “activity, negative = inhibition” value is 7.44%. Consider `Cc1ccc(-c2[nH]n3c(=O)c4c(nc3c2C)CCCC4)cc1`, for which the AC50 is 8.91 µM (active). As to `COc1cc(/C=N/NC(=O)c2cccnc2)ccc1OC(=O)c1ccc2c(c1)OCO2`, the AC50 is 1.26 µM (active). For the compound `CCCn1c(/C=C/c2ccccc2)nc2ccccc21`, the half-maximal activity concentration (AC50) is 17.8 µM (active). Consider `O=C(NC(N1CCCC1)C(Cl)(Cl)Cl)c1ccccc1` (stereo not given), for which the “activity, negative = inhibition” value is -21.3%.

On to `CCOC(=O)N1CCC(NC(=O)CCC(=O)N2CC(C)Oc3ccc(C)cc32)CC1` (stereo not given), for which the AC50 was 8.91 µM (active). Take `O=C(O)[C@@H](Cc1c[nH]c2ccccc12)C(=O)NO`: the activity, negative = inhibition is -15.9% [at 11.4 µM]. As to `O=C(Nc1cccc(-c2nc3ccccc3s2)c1)c1ccc2c(c1)OCO2`, the AC50 is 2.24 µM (active). Regarding `COCCNC(=O)[C@H](C)[C@@H]1C[C@@]1(C)[C@@H](NC(=O)OCc1ccccc1)c1ccccc1`, the AC50 is 7.94 µM (active).

Take `COc1ccccc1-c1nc(N(C)Cc2ccco2)c2ccccc2n1`: the AC50 was 7.94 µM (active). Turning to `O=C(c1ccccc1)[C@H](Nc1ccc2ccccc2c1)c1ccccc1`, the concentration at half-maximal activity (AC50) is 3.16 µM (active). Regarding `CCn1c(SCC(=O)N2CCOCC2)nc2oc3c(Cl)cc(Cl)cc3c(=O)c2c1=O`, the AC50 was 11.2 µM (active).

Turning to `Cc1ccc(NC(=O)c2ccc(CSc3nnc(-c4ccncc4)n3C)cc2)cc1`, the AC50 entry is “inactive”. Still for that read-out and setting: the result for `COc1ccccc1NC(=O)c1sc2ncn(Cc3ccccc3C)c(=O)c2c1C` reads 4.47 µM (active).

For the compound `CN1CCN(c2ncc3nc(-c4cn(C)c5ccccc45)c(=O)n(-c4ccccc4)c3n2)CC1`, the AC50 was 25.1 µM (active).

For `O=C(CSCc1ccccc1Cl)NN1C(=O)c2ccccc2C1=O`, the half-maximal activity concentration (AC50) is 14.1 µM (active).

As for `COc1cccc(C2C3(C#N)C(N)=NC(OC)(OC)C23C#N)c1` (stereo not given), the “activity, negative = inhibition” value was -16.8% [at 2.29 µM]. Turning to `COc1ccccc1/C=N/NC(=O)CC(=O)Nc1ccc(Cl)c(Cl)c1`, the AC50 was 7.94 µM (active). With `COc1ccc(NC(=O)N2CC[C@@]3(CCCNC3)C2)cc1`, the “activity, negative = inhibition” value was -19.2%. As for `CCOCc1cnc(C)nc1NCC(=O)c1c(C)[nH]c2ccccc12`, the “activity, negative = inhibition” value is -7.96%.

In the case of `Cc1c(NCc2cc(Cl)ccc2O)c(=O)n(-c2ccccc2)n1C`, the AC50 was 14.1 µM (active). `Nc1ncnc2c1ncn2[C@H]1O[C@@H](C(=O)O)[C@@H](O)[C@H]1O`: the activity, negative = inhibition is 0.186% [at 11.4 µM]. As to `CN(C)c1ncc2nc(-c3ccc(F)cc3)c(=O)n(C[C@H]3CCCO3)c2n1`, the “activity, negative = inhibition” value is -4.69%. As to `COc1cccc(-c2nccc(NCc3cnc(C)cn3)n2)c1`, the AC50 is 6.31 µM (active). On the same count and under the same terms, the result for `Cc1cccc(-c2noc(-c3cc4ccccc4oc3=O)n2)c1` reads 8.91 µM (active). Still for that read-out and setting: next, `C=CCn1cc(/C=N\NC(=O)c2cc3c(ccc4ccccc43)o2)c2ccccc21`: 10 µM (active). For the compound `NCCSC[C@H](N)C(=O)O`, the activity, negative = inhibition was -7.49% [at 11.4 µM]. As to `Cc1cccc(N(CC(=O)N2CCOCC2)S(C)(=O)=O)c1`, the “activity, negative = inhibition” value was -0.837%. For `COc1ccc(-c2cc(C3CCN(c4ccc(C(C)=O)cc4[N+](=O)[O-])CC3)[nH]n2)cc1`, the AC50 is 4.47 µM (active). As to `N[C@H](C(=O)O)c1ccc(O)c(C(=O)O)c1`, the “activity, negative = inhibition” value is -10.6%. Same read-out and setting: next, `CC1CN(C2CCN(C(=O)c3cccc(Cl)c3)CC2)CC(C)O1` (stereo not given): 20.4%. For `Clc1ccc(-c2nnc(-c3ccc(Br)cc3)c(N3CCSCC3)n2)cc1`, the “activity, negative = inhibition” value is -17.3%. Same read-out and setting: the result for `COc1cc(C)cc2c(-c3c(O)cc(O)c4c3C[C@H](C)N[C@@H]4C)cc(-c3cc(-c4c(O)cc(O)c5c4C[C@H](C)N[C@@H]5C)c4cc(C)cc(OC)c4c3O)c(O)c12` reads -3.16% [at 11.4 µM].

For `CC(C)=CCC/C(C)=C/CO/N=C1/C[C@@H](O)[C@@H](O)[C@@H]2[C@@H]3C(=O)N(C(C)(C)C)C(=O)[C@H]3CC[C@H]12`, the activity, negative = inhibition is -7.78% [at 11.4 µM]. Consider `Cc1ccccc1-c1cncnc1NCCN1CCOCC1`, for which the AC50 was 1.58 µM (active).

As for `CO[C@H]1COC(=O)C/C=C\[C@H](C)[C@@H](NS(=O)(=O)c2ccc(C)cc2)COC(=O)CCC[C@@H]1C`, the AC50 was 3.98 µM (active). `O=C(CN1C(=O)C2C3C=CC(C3)C2C1=O)Nc1ccc(C(=O)O)cc1` (stereo not given): the “activity, negative = inhibition” value was -10.2%. With `Cc1c(C(=O)O)oc2ccc(S(=O)(=O)NCc3ccc4c(c3)OCO4)cc12`, the AC50 was 15.8 µM (active). For the compound `CO[C@@H]1COC(=O)[C@H](C)NC(=O)[C@@H](C)COC(=O)CCC[C@H]1C`, the “activity, negative = inhibition” value was -21.6% [at 11.4 µM]. Still for that read-out and setting: next, `O=C(CC1(O)CCCCC1)OC1CCCC1`: -11.8% [at 11.4 µM]. For `COc1ccc(-c2cc(C3CCN(c4cc(Cl)nc(N)n4)CC3)[nH]n2)cc1`, the concentration at half-maximal activity (AC50) was 28.2 µM (active).

As for `CS(=O)(=O)Nc1cccc(-c2ccc3ncnc(NCCN4CCOCC4)c3c2)c1`, the concentration at half-maximal activity (AC50) is 15.8 µM (active). `CSc1nnc(-c2ccc(Cl)cc2Cl)o1`: the “activity, negative = inhibition” value was 6.64%. In the case of `O=C(C[C@@H](c1ccccc1)N1CCCCC1)c1ccccc1`, the activity, negative = inhibition was -9.31% [at 11.4 µM]. In the case of `O=C(COc1ccc(-c2ccccc2)cc1)N/N=C/c1ccccc1Br`, the AC50 was 14.1 µM (active). As for `CC(C)CC(C(=O)NCC1CCCO1)N(C(=O)Cn1nnc(-c2ccc(F)cc2)n1)c1cccc(C(F)(F)F)c1` (stereo not given), the concentration at half-maximal activity (AC50) is 10 µM (active). For `COc1cccc(Cn2c(=O)c(-c3cc(F)cc(F)c3)nc3cnc(N4CCN(C)CC4)nc32)c1`, the concentration at half-maximal activity (AC50) is 25.1 µM (active). Turning to `CCOc1ccc(C(CC(=O)O)NC(=O)COc2ccccc2)cc1` (stereo not given), the “activity, negative = inhibition” value is -1.92%. The same measure, in the same setting: next, `Cc1cc(=O)n2c3ccccc3n(CC(O)CN3CCCCC3)c2c1C#N` (stereo not given): 8.05%; `O=C(Nc1cc(C(=O)Nc2ccc(S(=O)(=O)O)cc2S(=O)(=O)O)cc(C(=O)Nc2ccc(S(=O)(=O)O)cc2S(=O)(=O)O)c1)Nc1cc(C(=O)Nc2ccc(S(=O)(=O)O)cc2S(=O)(=O)O)cc(C(=O)Nc2ccc(S(=O)(=O)O)cc2S(=O)(=O)O)c1`: -3.85%. On the same count and under the same terms, next, `CNc1nc(Cl)nc(NC(C)(C)C)n1`: -12%. Still for that read-out and setting: the result for `CCS(=O)(=O)N1CCC(C(=O)NCCCN2CCCC2)CC1` reads -16%.

For the compound `COc1ccc(NC(=O)CCOc2ccccc2)cc1`, the half-maximal activity concentration (AC50) was 15.8 µM (active). Still for that read-out and setting: next, `Cn1c(=O)cc(SCC(=O)NCCCN2CCOCC2)c2ccc(Cl)cc21`: 7.94 µM (active). Same read-out and setting: the result for `Clc1cccc(Oc2cnc3ccccc3n2)c1` reads “inactive”. `C=CCOc1ccc(CNC(C)(C)CO)cc1OCC`: the “activity, negative = inhibition” value was 2.18%. With `CNc1ncncc1-c1ccc(C(=O)N(C)C)cc1`, the half-maximal activity concentration (AC50) is 5.01 µM (active).
